The values below come from PubChem BioAssay AID1832 (Broad Institute, 2009).

SMILES strings stand for the structures. The whole screen tested about 300,000 compounds, of which about 1,100 (0.37%) were called active. The full list was thinned out, with actives kept by preference. A number with no mark means an inactive call.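 Rule for the calls: active = inhibition past about -25% in most replicates, and total fluorescence under double the plate's negative control median (limit read from the data); inconclusive = replicates evenly split on the limit, or fluorescence at least double controls; inactive = too little inhibition in most replicates.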

The target of this experiment is Zinc finger protein mex-5 (Caenorhabditis elegans) (UniProt Q9XUB2). The experiment can be described thus: MEX-5 zinc finger RNA-binding disruptors – biochemical, C. elegans, fluorescence polarization, MLPCN library, primary screen (AID 1832).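 Note: 0% = DMSO and -100% = 5 µM competing unlabeled TCR2 RNA.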 To be noted: MEX-5/FITC-TCR2 RNA binding, at 10 µM, hits give low values.
Sequence of Zinc finger protein mex-5 (Caenorhabditis elegans) (Q9XUB2 whole entry, looked up): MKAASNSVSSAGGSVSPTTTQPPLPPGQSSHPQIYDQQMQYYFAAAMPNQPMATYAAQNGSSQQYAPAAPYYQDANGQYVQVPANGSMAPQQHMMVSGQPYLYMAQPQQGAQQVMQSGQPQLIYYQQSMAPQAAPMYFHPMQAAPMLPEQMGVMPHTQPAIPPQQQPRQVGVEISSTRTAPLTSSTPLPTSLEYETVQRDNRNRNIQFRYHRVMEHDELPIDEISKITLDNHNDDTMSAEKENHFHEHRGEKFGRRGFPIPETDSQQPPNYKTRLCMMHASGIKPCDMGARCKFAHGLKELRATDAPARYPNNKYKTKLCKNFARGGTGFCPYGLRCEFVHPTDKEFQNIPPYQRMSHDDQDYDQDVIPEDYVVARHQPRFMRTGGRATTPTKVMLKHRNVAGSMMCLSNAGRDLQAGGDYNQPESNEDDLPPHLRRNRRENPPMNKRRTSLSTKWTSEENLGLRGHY
As for `O=Cc1cn(Cc2ccc(F)cc2Cl)c2ccccc12`, the activity score (negative = inhibition of binding) was -1.5%.
The value for `COc1ccc(N2C(=O)/C(=C/c3ccco3)C(=O)NC2=S)cc1` was -95.1% (active); that for `COc1cccc(-c2nc3ccc(N4CCN(C)CC4)cc3[nH]2)c1` was 2.54%.
The figure for `Cc1cccc(N2C(=O)NC(=O)/C(=C\c3cnn(-c4ccccc4)c3)C2=O)c1` is 1.06%; for `Cc1cc(/C=C2/C(=O)NC(=O)N(Cc3ccco3)C2=O)c(C)n1-c1ccc(C(=O)O)cc1` it is -4.55%; for `COc1ccc2[nH]c3c(c2c1)CCN[C@H]3C` it is 2.22%.
The figure for `O=C1NC(=O)N(c2ccccc2)C(=O)/C1=C/c1ccc([N+](=O)[O-])s1` is -35.6% (active).
With `O=C1NC(=O)N(c2ccc(F)cc2)C(=O)/C1=C/c1ccc2c(c1)CCCN2Cc1ccccc1`, the activity score (negative = inhibition of binding) is -7.18%.
For `COc1ccc(CN2C(=O)NC(=O)/C(=C\c3ccc(OC)c(OC)c3OC)C2=O)cc1`, the activity score (negative = inhibition of binding) was 7.01%.
The figure for `CN(C)CC1CCCCC1OC(=O)c1ccc(Cl)c(Cl)c1` (stereo not given) is -0.533%.
